Common to all, as to assay: NCI-60 one-dose screen, 48 h (100 = growth as untreated, 0 = no growth, -100 = all killed)
Conditions in all cases: 10 µM unless noted

For test [1], the system named is T-47D breast.
Test [2] concerns BT-549 breast.
Test [3] concerns MDA-MB-435 melanoma.
The subject of test [4] is SW-620 colon.
For test [5], the system named is HCT-116 colon.
Test [6] concerns HCC-2998 colon.
The test system of test [7] is KM12 colon.
The subject of test [8] is MCF7 breast.

Molecules are shown by their SMILES. This is part of a sample that, as a whole, favours compounds with a hit. Of some 83,000 tested, about 20% had one in any assay.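 The test compound was applied at a single concentration to cells in 96-well plates for 48 hours, and percent growth was recorded.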 Values without a mark were called inactive. Calls of active or inactive are those of the source. Rule for the calls: active = growth percent below 10; inactive = the rest.

Consider `O=C1c2cccc3c(-c4ccc5c(c4)ncn5C4CCCCC4)ccc(c23)C(=O)N1CCO`, for which the growth in test [1] is 68%; in test [2] it was 95.2%; in test [3], 109%; in test [4], 104%; in test [5], 80%; in test [6], 93.2%. The growth in test [7] was 86.7%.

In the case of `CSc1nc2sc3cccc(Cl)c3n2c(=N)c1C#N`, the growth in test [1] was 83.9%; in test [2], 96.7%; in test [3], 104%; in test [4] it was 102%; in test [5], 101%; in test [7] it was 101%.

As for `C=C1C(=O)O[C@H]2[C@H]1CC/C(C(=O)NCCCCCNC(=O)/C1=C/CC[C@@]3(C)O[C@H]3[C@H]3OC(=O)C(=C)[C@@H]3CC1)=C\CC[C@@]1(C)O[C@@H]21`, the growth in test [1] is 94.2%; in test [2] it was 98.2%; in test [3] it was 105%; in test [4], 101%; in test [5] it was 87%; in test [6], 105%. In addition, the growth in test [7] is 103%.

Regarding `O=C(CCN1CCCC1)c1ccc([N+](=O)[O-])cc1`, the growth in test [1] was 88.6%; in test [3], 107%; in test [4], 105%; in test [8] it was 87.6%; in test [5], 105%; in test [6], 94.8%. The growth in test [7] was 105%.

As for `N#C/C(=C\c1ccc([N+](=O)[O-])s1)c1nc2cc(Br)ccc2s1`, the growth in test [1] was 4.46% (active); in test [2], -13% (active); in test [3], 0.206% (active); in test [8], -14.2% (active); in test [5], -66.4% (active); in test [6] it was -8.27% (active). In addition, the growth in test [7] is 16.2%.

Take `c1ccc(Cn2cnc3ccc(-c4nc(-c5ccc6c(c5)ncn6C5CCCCC5)cn5ccnc45)cc32)cc1`: the growth is -2.12% (active) in test [1]; -44.7% (active) in test [2]; -6.16% (active) in test [3]; 2.17% (active) in test [4]; -75.7% (active) in test [5]; -88% (active) in test [6]. In addition, the growth in test [7] is -39.4% (active).

With `Cc1ccc(S(=O)(=O)Nn2c3c(cc(-c4nc5ccccc5s4)c2=O)CCCCCC3)cc1`, the growth in test [1] is 96.4%; in test [2], 109%; in test [3], 103%; in test [4] it was 99.6%; in test [5] it was 98%; in test [6] it was 115%. Moreover, the growth in test [7] was 101%.

For the compound `CCN1Cc2nc3sc(C)c(C)c3c(=O)n2C=C1C`, the growth is 37.1% in test [1]; -5.48% (active) in test [2]; 48.1% in test [3]; 15.6% in test [4]; -24.9% (active) in test [5]; 81.2% in test [6]. For the same compound, in test [7], the growth was 14.5%.

Consider `CC(C)N1C(=O)S/C(=C2/SC(=O)N(C(C)C)C2=O)C1=O`, for which the growth in test [1] was 104%; in test [2], 93.6%; in test [3] it was 100%; in test [4] it was 102%; in test [5], 105%; in test [6], 104%. The growth in test [7] was 99.9%.

Take `Cc1ccc(/C=C(/C#N)n2nnc3cccc(F)c32)cc1`: the growth in test [1] was 21.9%; in test [2], 27.1%; in test [3], -89.5% (active); in test [4], 1.87% (active); in test [5], 2.07% (active); in test [6], -32.1% (active). The growth in test [7] was -17.6% (active).

On to `CCOC(=O)c1nc2c3ccccc3ccn2c1C(=O)OCC`, for which the growth was 98.2% in test [1]; 103% in test [2]; 105% in test [3]; 95.9% in test [8]; 104% in test [5]; 103% in test [6]. For the same compound, the growth in test [7] is 100%.

In the case of `NC(=O)CSSCC(N)=O`, the growth in test [1] is 103%; in test [3], 91.6%; in test [4] it was 95.3%; in test [8], 103%; in test [5], 91.6%; in test [7] it was 101%.

In the case of `Cc1ccc(/C=N/NC(=O)CSc2nc3ccccc3c(=O)n2Cc2ccc(S(N)(=O)=O)cc2)cc1`, the growth in test [1] was 81.7%; in test [2], 103%; in test [3] it was 46.2%; in test [4], 94%; in test [5], 97.8%; in test [6], 99.9%. In addition, the growth in test [7] is 86.3%.

Consider `C/C(=N\Nc1cc(C)nc2ccc(Br)cc12)c1ccc([N+](=O)[O-])cc1`, for which the growth was 62% in test [1]; 105% in test [2]; 72.6% in test [3]; 49.3% in test [4]; 13.3% in test [5]; 55.8% in test [6]. The growth in test [7] is 75.5%.

With `C=C(C)[C@@H]1CC[C@]2(CN)CC[C@]3(C)[C@H](CC[C@@H]4[C@@]5(C)CCCNC(C)(C)[C@@H]5CC[C@]43C)[C@@H]12`, the growth in test [1] was -10.1% (active); in test [2] it was 84.6%; in test [3] it was -96.2% (active); in test [4] it was -84.5% (active); in test [5], -95.5% (active); in test [7], -85.4% (active).

As to `O=C1Nc2cc(-c3ccc(NC(=O)C4CC4)cc3)ccc2/C1=C/c1ccc[nH]1`, the growth in test [1] was 21.7%; in test [2], 104%; in test [3], 99.9%; in test [4], 113%; in test [5], 104%; in test [6], 111%. The growth in test [7] was 39.8%.

For `CCCCCCNC(=O)Oc1ccc(/C(=C(\C)c2ccccc2)c2ccc(OCCCN(C)C)cc2)cc1`, the growth in test [1] was 46.2%; in test [2], 85.4%; in test [3], 48.3%; in test [4] it was 92.4%; in test [5] it was 47.1%; in test [6], 86.7%. The growth in test [7] was 74.3%.

As to `O=C1Nc2ccc(F)cc2/C1=C\c1c(-c2ccccc2)nc2ccccn12`, the growth is 61.8% in test [1]; 65.9% in test [2]; -10.1% (active) in test [3]; 49.8% in test [4]; 63.8% in test [5]; 93.3% in test [6]. The growth in test [7] is 45.7%.

`O=C1OC(Cc2ccccc2)C1c1ccccc1` (centres undefined): the growth is 93.7% in test [1]; 95.1% in test [2]; 102% in test [3]; 107% in test [4]; 90.8% in test [5]; 99.5% in test [6]. Further, the growth in test [7] was 101%.

In the case of `CCOC(=O)[C@@H]1CCCN(S(=O)(=O)c2ccc(S(=O)(=O)N(CC)CC)c(F)c2)C1`, the growth in test [1] is 53.3%; in test [2], 58.5%; in test [3], 75.6%; in test [4], 86.6%; in test [5] it was 42%; in test [6] it was 92.5%. Besides, the growth in test [7] was 81.9%.

`CC1(C)NCCC[C@]2(C)[C@H]3CC(=O)[C@H]4[C@@H]5C[C@](C)(CO)CC[C@]5(C)CC[C@@]4(C)[C@]3(C)CC[C@@H]12`: the growth was 87.5% in test [1]; 103% in test [2]; 92.2% in test [3]; 98.6% in test [4]; 84.1% in test [5]; 100% in test [6]. Besides, the growth in test [7] is 95.4%.

For `COc1cc(/C=C\c2cc(/C=C\c3ccc(O)c(OC)c3)n(C(=O)COc3ccccc3)n2)ccc1O`, the growth in test [1] is 12.4%; in test [2], -3.68% (active); in test [3] it was 8.84% (active); in test [4], 7.35% (active); in test [5] it was 3.68% (active); in test [6], 34.8%. Also, the growth in test [7] is 8.96% (active).

In the case of `O=C(Cc1ccc(/C=C/C(=O)c2nccs2)cc1)Nc1ccccc1`, the growth in test [1] is 92.8%; in test [2], 93%; in test [3], 100%; in test [4] it was 51.9%; in test [5] it was -43.8% (active); in test [6], 105%. Besides, the growth in test [7] was 70.7%.

For `CCc1c(Cl)nc(N)nc1Nc1ccc(C)c(C)c1`, the growth in test [1] was 91.2%; in test [2], 106%; in test [3] it was 99.6%; in test [4], 102%; in test [5], 76%; in test [6] it was 101%. For the same compound, the growth in test [7] is 99.2%.

Turning to `N=C(N)c1ccc(OCCCCCCCCCCOc2ccc(C(=N)N)cc2)cc1`, the growth in test [1] is -59.1% (active); in test [2] it was -84.5% (active); in test [3] it was -94.6% (active); in test [4], -91.3% (active); in test [5] it was -99.7% (active); in test [6] it was -94.9% (active). Also, in test [7], the growth is -87.9% (active).

For `COc1ccc(OC)c(CCn2cncc2-c2c[nH]c3ccccc23)c1`, the growth was 45.8% in test [1]; 83.8% in test [2]; 58.9% in test [3]; 71% in test [8]; 77.7% in test [5]; 91.8% in test [6]. The growth in test [7] was 89.1%.

For the compound `CCCNC(=O)Oc1ccc(/C(=C(\C)c2ccccc2)c2ccc(OCCCN(C)C)cc2)cc1`, the growth is 33.3% in test [1]; 83% in test [2]; 63% in test [3]; 90% in test [4]; 54.2% in test [5]; 64.8% in test [6]. In test [7], the growth was 67.2%.

As for `CC(C)(C)c1cc(C=O)cc(C(C)(C)C)c1O`, the growth in test [1] is 110%; in test [2], 92.5%; in test [3] it was 111%; in test [4], 97.7%; in test [5], 92.9%; in test [7] it was 99.6%.

`Oc1c(Cl)cc(Cl)c(Cl)c1CNCCNCc1c(O)c(Cl)cc(Cl)c1Cl`: the growth in test [1] is 20.2%; in test [3], 37.1%; in test [4], 31.5%; in test [8], 15.6%; in test [5], 13.9%; in test [6], 25.2%. In addition, in test [7], the growth was 24%.

The values above are taken from PubChem BioAssay (NCI).
